Test [1] in a line: TOX21_p53_BLA_p5_viability: Viability Assessment in the Tox21 HCT-116 p53 Agonism Beta-lactamase Assay, Phase 5 (AID 2283600). In short, it runs like this: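 After the 460/530 nm beta-lactamase measurement, the wells received an ATP-detection luciferase reagent; signal was read 30 min later at RT. Compound treatment lasted 16 h on cells pre-incubated 5 h post-seeding.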
The nature of test [2]: Tanguay_ZF_120hpf_MORT_legacy: (Legacy) Oregon State University Tanguay Lab 120 Hour Post-fertilization zebrafish Assay for Mortality (AID 2283633).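 On AC50: fitted as increase in binary mortality versus DMSO negative control.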 An outline of the steps:
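Static waterborne exposure from 6 to 120 hpf at 28C of single dechorionated wild-type (5D) embryos per well, 0.64% DMSO final. Death recorded present/absent by brightfield at 24 and 120 hpf.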

Test [3] in a line: Tanguay_ZF_120hpf_YSE_legacy: (Legacy) Oregon State University Tanguay Lab 120 Hour Post-fertilization zebrafish Assay for Yolk Sac Edema (AID 2283634).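 On AC50: actives raise the incidence of yolk sac edema above the DMSO baseline.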 An outline of the steps:
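Presence or absence of yolk sac edema was recorded at 120 hpf in surviving larvae. These were wild-type Tropical 5D embryos, chorion removed at 4 hpf, held in static exposure at 28C from 6 hpf with 0.64% DMSO vehicle.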

The nature of test [4]: Tanguay_ZF_120hpf_EYE_legacy: (Legacy) Oregon State University Tanguay Lab 120 Hour Post-fertilization zebrafish Assay for Eye Malformation (AID 2283636).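 Further: binary presence or absence of eye malformation scored by brightfield in 120 hpf larvae.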 An outline of the steps: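 Dechorionated wild-type Tropical 5D zebrafish embryos were exposed statically from 6 hpf, one per well, to 120 hpf at 28C in sealed, foil-covered plates with 0.64% DMSO. Eye malformation was scored present/absent by brightfield microscopy against DMSO controls.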

A short description of test [5]: Tanguay_ZF_120hpf_SNOU_legacy: (Legacy) Oregon State University Tanguay Lab 120 Hour Post-fertilization zebrafish Assay for Snout Malformation (AID 2283637). In short, it runs like this: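 Tropical 5D wild-type zebrafish embryos, dechorionated with pronase at 4 hpf, were exposed singly from 6 hpf to 120 hpf statically at 28C in 0.64% DMSO. Snout malformation was scored present/absent by brightfield microscopy, fitted against DMSO.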

Test [6] is described as follows: Tanguay_ZF_120hpf_JAW_legacy: (Legacy) Oregon State University Tanguay Lab 120 Hour Post-fertilization zebrafish Assay for Jaw Malformation (AID 2283638).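 On AC50: active means more embryos with jaw malformation than DMSO controls.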 An outline of the steps:
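Binary jaw-malformation call at 120 hpf by brightfield microscopy. Embryos (Tropical 5D strain, chorion removed at 4 hpf) were dosed statically at 6 hpf, one per well, at 28C with 0.64% DMSO. Embryos that died were not scored.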

Test [7] in a line: Tanguay_ZF_120hpf_OTIC_legacy: (Legacy) Oregon State University Tanguay Lab 120 Hour Post-fertilization zebrafish Assay for Otic Vesicle Malformation (AID 2283639). In short, it runs like this: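 Tropical 5D wild-type zebrafish embryos statically exposed in 0.64% DMSO at 28C until 120 hpf; 5uM trimethyltin chloride as positive control. Otic vesicle malformation scored present/absent by brightfield; dead embryos not scored; gain fitted versus DMSO.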

Test [8] in a line: Tanguay_ZF_120hpf_PE_legacy: (Legacy) Oregon State University Tanguay Lab 120 Hour Post-fertilization zebrafish Assay for Pericardial Edema (AID 2283640).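 On AC50: potency for increased incidence of pericardial edema versus DMSO baseline.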 In short, it runs like this:
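Scoring was binary, by brightfield microscopy at 120 hpf, and skipped where mortality occurred. Wild-type embryos were kept under sealed, foil-covered static exposure at 28C in 0.64% (vol/vol) DMSO.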

Test [9] is described as follows: Tanguay_ZF_120hpf_BRAI_legacy: (Legacy) Oregon State University Tanguay Lab 120 Hour Post-fertilization zebrafish Assay for Brain Malformation (AID 2283641). An outline of the steps:
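Binary brightfield scoring of brain malformation at 120 hpf in Tropical 5D larvae held under static exposure at 28C (0.64% v/v DMSO), non-mortality endpoints skipped if dead. Positive control: 5uM trimethyltin chloride; fit versus DMSO.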

A short description of test [10]: Tanguay_ZF_120hpf_SOMI_legacy: (Legacy) Oregon State University Tanguay Lab 120 Hour Post-fertilization zebrafish Assay for Somite Malformation (AID 2283647). An outline of the steps:
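Binary somite-defect scoring at 120 hpf, omitted for embryos that died, in wild-type (Tropical 5D) zebrafish with chorion removed by pronase at 4 hpf; static exposure began 6 hpf, single embryos per well, 28C, 0.64% DMSO; fitted positive versus DMSO.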

A short description of test [11]: Tanguay_ZF_120hpf_CFIN_legacy: (Legacy) Oregon State University Tanguay Lab 120 Hour Post-fertilization zebrafish Assay for Caudal Fin Malformation (AID 2283649). In short, it runs like this: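 Binary brightfield scoring of caudal fin defects at 120 hpf after static, light-shielded exposure at 28C from 6 hpf. Tropical 5D embryos, chorion removed with pronase at 4 hpf, final DMSO 0.64%.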

Test [12] is described as follows: Tanguay_ZF_120hpf_CIRC_legacy: (Legacy) Oregon State University Tanguay Lab 120 Hour Post-fertilization zebrafish Assay for Circulatory Malformation (AID 2283651). An outline of the steps: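 Dechorionated wild-type 5D zebrafish embryos, one per well, statically exposed from 6 to 120 hpf at 28C with 0.64% DMSO; circulatory malformation scored present/absent by brightfield microscopy at 120 hpf, dead embryos excluded.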

A short description of test [13]: Tanguay_ZF_120hpf_TRUN_legacy: (Legacy) Oregon State University Tanguay Lab 120 Hour Post-fertilization zebrafish Assay for Truncated Body (AID 2283655). An outline of the steps:
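Binary presence/absence of truncated body is recorded at 120 hpf by brightfield, with non-mortality endpoints skipped after death. Exposure is static from 6 hpf in sealed dark plates at 28C, using dechorionated wild-type zebrafish, 0.64% DMSO.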

Test [14] concerns the target Cellular tumor antigen p53 (Homo sapiens) (UniProt P04637). Nature of the test: TOX21_p53_BLA_p5_ratio: Tox21 HCT-116 p53 Agonism Beta-lactamase Assay, Ratio, Phase 5 (AID 2283599). An outline of the steps:
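HCT-116 cells carrying a p53-inducible beta-lactamase reporter were seeded at 4000 cells/well and dosed after 5 h with compound in DMSO (217-fold dilution). After 16 h at 37C, CCF4-AM substrate was added for 2 h, and the 460/530 nm emission ratio was scored as gain-of-signal versus DMSO.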

The target is the same in test [15]. Description: TOX21_p53_BLA_p4_ratio: Tox21 HCT-116 p53 Agonism Beta-lactamase Assay, Ratio, Phase 4 (AID 2283601). An outline of the steps: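 HCT116 cells carrying an inducible beta-lactamase reporter were plated at 4000 cells/well, rested 5 h, then exposed to compounds in DMSO (217-fold dilution) for 16 h at 37C. CCF4-AM substrate was loaded 2 h at room temperature; 460/530 nm emission ratio scored gain-of-signal versus DMSO.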

Test [16] in a line: Tanguay_ZF_120hpf_PIG_legacy: (Legacy) Oregon State University Tanguay Lab 120 Hour Post-fertilization zebrafish Assay for Pigmentation Malformation (AID 2283650). In short, it runs like this: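 Tropical 5D wild-type zebrafish embryos, dechorionated with pronase at 4 hpf, were exposed singly from 6 hpf to 120 hpf statically at 28C in sealed, dark plates with 0.64% DMSO; pigmentation scored present/absent by brightfield microscopy, fitted against DMSO.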

Test [17] in a line: Tanguay_ZF_120hpf_SWIM_legacy: (Legacy) Oregon State University Tanguay Lab 120 Hour Post-fertilization zebrafish Assay for Swim Bladder Malformation (AID 2283654).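 Further: swim bladder malformation in each larva scored yes or no under brightfield.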 In short, it runs like this:
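Dechorionated Tropical 5D wild-type embryos, placed singly from 6 hpf, were statically exposed at 28C to 120 hpf with 0.64% DMSO final; swim bladder malformation was scored present/absent by brightfield microscopy, gain of signal relative to DMSO controls.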

A short description of test [18]: Tanguay_ZF_120hpf_PFIN_legacy: (Legacy) Oregon State University Tanguay Lab 120 Hour Post-fertilization zebrafish Assay for Pectoral Fin Malformation (AID 2283648).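 Further: each larva judged yes or no for fin defect by brightfield with dead larvae skipped.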 An outline of the steps: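 Tropical 5D wild-type embryos, dechorionated with pronase at 4 hpf, were placed singly in wells at 6 hpf and statically exposed until 120 hpf at 28C, sealed and dark, with 0.64% (vol/vol) final DMSO; pectoral fin malformation scored present/absent.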

Test [19] is described as follows: Tanguay_ZF_120hpf_AXIS_legacy: (Legacy) Oregon State University Tanguay Lab 120 Hour Post-fertilization zebrafish Assay for Body Axis Malformation (AID 2283635). In short, it runs like this: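 Binary scoring of axis defects at 120 hpf under brightfield, fitted positive versus DMSO. Tropical 5D embryos, chorion removed by pronase at 4 hpf, were singly exposed in sealed, dark plates at 28C from 6 hpf; DMSO 0.64% final.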

“And” between values parts separate entries of the source, which are not always exact repeats. Equal values may be shown once. Results filed as inconclusive are left out. More than one record can exist for a structure, and the calls need not agree. The source made the active and inactive calls. How the source made its calls: active means hit-call score of the fitted dose curve at least 0.9, where 1 is the maximum; inconclusive means response in the unintended direction; inactive means score below 0.9.

Here are results for seven compounds from PubChem BioAssay (EPA / NIEHS).

One may read the AC50 as the concentration at which the activity in the assay is half-maximal.

Chain of Cellular tumor antigen p53 (Homo sapiens) (P04637 whole entry, looked up): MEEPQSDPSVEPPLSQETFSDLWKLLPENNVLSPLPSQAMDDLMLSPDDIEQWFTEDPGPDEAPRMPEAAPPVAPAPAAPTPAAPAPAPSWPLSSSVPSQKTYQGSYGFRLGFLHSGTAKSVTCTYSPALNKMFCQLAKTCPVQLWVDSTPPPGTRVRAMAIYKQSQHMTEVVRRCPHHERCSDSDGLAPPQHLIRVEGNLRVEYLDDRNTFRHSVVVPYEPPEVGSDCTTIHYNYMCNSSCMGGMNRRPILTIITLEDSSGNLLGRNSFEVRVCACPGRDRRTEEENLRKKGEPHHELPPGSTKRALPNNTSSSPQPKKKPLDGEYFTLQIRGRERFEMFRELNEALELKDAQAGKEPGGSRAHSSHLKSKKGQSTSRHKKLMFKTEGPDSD

With `O=C(NC(=O)c1c(F)cccc1F)Nc1cc(Cl)c(OC(F)(F)C(F)F)c(Cl)c1`, the result in [1], in test [2], in [3], in test [4], in test [5] and in test [6] was inactive. The compound was classed as inactive in test [7], in test [8], in test [9], in test [10], in [11] and in test [12]. Also, in test [13], the call was inactive.
In the case of `Oc1c(Cl)c(Cl)c(Cl)c(Cl)c1Cl`, the AC50 is 8.02 µM (active) in test [14]; 11.1 µM (active) and 2.43 µM (active) in test [15]; 0.801 µM (active) in test [2]. In addition, the outcome in [14], in test [1], in test [3], in test [4], in [5] and in test [6] was inactive. Also, the result in test [7], in [8], in test [10], in test [11], in [16] and in [12] was inactive. The call in [17] and in test [13] was inactive.
Regarding `Oc1ccc(C(c2ccc(O)cc2)(C(F)(F)F)C(F)(F)F)cc1`, the concentration at half-maximal activity (AC50) in [14] was 72.8 µM (active); in test [1] it was 72.3 µM (active); in test [15], 57.3 µM (active) and 69.7 µM (active); in [2], 33 µM (active); in test [3], 57.4 µM (active); in test [4] it was 53.9 µM (active). For the same compound, the concentration at half-maximal activity (AC50) in test [5] was 53.8 µM (active); in [6] it was 54.7 µM (active); in [7] it was 51.7 µM (active); in test [8], 37.7 µM (active); in [18] it was 53.3 µM (active); in [11] it was 54 µM (active). In addition, the AC50 in test [16] is 56.9 µM (active); in test [13] it was 53 µM (active). Further, the outcome in [14], in test [1], in test [12] and in test [17] was inactive.
For the compound `O=NN(c1ccccc1)c1ccccc1`, the result in [14], in test [1], in [15], in test [2], in test [3] and in test [4] was inactive. Further, the call in [5], in test [6], in test [7], in test [8], in [10] and in test [16] was inactive. The call in test [12] and in test [17] was inactive.
Consider `C=CC(N)=O`, for which the compound was called inactive in test [1], in [2], in test [3], in test [4], in test [5] and in [6]. Besides, the outcome in [7], in test [8], in test [9], in test [10], in test [18] and in [11] was inactive. Further, the compound was classed as inactive in test [16], in test [12] and in test [17].
In the case of `O=S(=O)(O)C(F)(F)C(F)(F)C(F)(F)C(F)(F)F`, the compound was called inactive in test [1], in [15], in test [2], in test [19], in test [4] and in test [5]. In addition, the compound was classed as inactive in [6], in test [16], in [17] and in test [13].
`Cc1ccccc1[N+](=O)[O-]`: the result in test [1], in test [15], in test [3], in test [4], in test [5] and in [6] was inactive. Besides, the compound was classed as inactive in [7], in [8], in test [10], in test [11], in test [16] and in test [12]. Besides, the compound was called inactive in test [17] and in [13].
